# AID504770: E. coli YBA685 growth inhibition, screen for V. cholerae RctB inhibitors; E. coli YBA685 rctB-dependent plasmid, OD600 growth, 3 h; stronger effect = lower value; actives 0.27% (n = 130,000); z-score (no concentration beside the values); AID 504770; in the data active = z-score below about -2, passing the limit was not always enough
# Ba CapD inh: blocks the Bacillus anthracis CapD enzyme; purified CapD enzyme, fluorescence intensity read-out; stronger effect = lower value; z-score (concentration not given with the values); actives 0.23% (n = 140,000); in the data active = z-score mostly below about -2.9, no sharp cut-off; inactive = mostly above about -1.9
# The depositor's hits bear a star; . = no result shown. Sampled rows, rich in hits. Any-hit rate of the full collection: about 0.36%.
SMILES,AID504770,Ba CapD inh
O=c1c(-c2ccc(Oc3ccccc3)cc2)[n+]([O-])c2ccccc2n1O,0.2,2.2
Nc1c(C(=O)NCc2ccccc2)sc2nc(-c3cccs3)cc(C(F)(F)F)c12,.,5.8
O=C(Nc1ccccc1Cl)c1cc2c(s1)CCC2,-1.5,0.03
CN(C)c1ccc(O)c2c1C[C@H]1C[C@H]3[C@H](N(C)C)C(=O)C(C(N)=O)=C(O)[C@@]3(O)C(=O)C1=C2O,.,0.45
O=C1NC(=S)N(c2ccc(Br)cc2)C(=O)/C1=C/c1cccn1-c1ccccc1,.,-0.31
O=C(Nc1ccccc1)c1cc(Cl)ccc1O,-2.7*,42
O=C(NN1S(=O)(=O)c2ccccc2S1(=O)=O)c1nsnc1NCCCl,.,-6.3*
O=C(N/N=C/c1ccc([N+](=O)[O-])o1)c1ccc(O)cc1,.,-0.3
CCc1ccc(N(C)C(=O)CN2Cc3ccccc3C2=O)cc1,2.2,-1.2
CC(C)n1c(O)c(N=NC(=S)NC2CCCCC2)c2ccccc21,-2.9*,.
COc1cccc(NC(=O)c2ccc(OC(=S)N3CCC(C)CC3)cc2)c1,-2.8*,-0.21
COc1cc2c(cc1OC)C(C)N(C(=O)CN1C(=O)CCc3ccccc31)CC2 (configuration not stated),-2.9*,-0.2
CCOc1ccc(/C=C2/C(=O)N(C)C(=S)N2CC(=O)OC)c(OCC)c1,1.5,0.29
NC(=O)CSc1nnc2ccc3ccccc3n12,2.5,5.5
CCOC(=O)c1nc2ccccc2n(C(C)=O)c1=O,-0.25,-6.6*
O=C1NC(=S)S/C1=C\c1c(F)cccc1Cl,.,-4.1*
CCn1cc(C2N3CC4(C)CN2CC(C)(C3)C4O)c2ccccc21 (configuration not stated),0.55,0.53
CN1CCN(Cc2ccc(O)c3ncccc23)CC1,0.15,-4.8*
O=C(O)c1coc(=O)c(Br)c1,-4.7*,-0.78
CNC(=O)Nc1ccc(C(=O)O)cc1,0.15,0.41
CC(C)c1cc(N)on1,-2.2*,.
COc1ccc(/C=C2\N=C(c3ccc(Cl)cc3)N(c3ccc(C)cc3Br)C2=O)cc1OC,.,0.58
O=C1/C(=C/c2ccc(Cl)cc2)C=C(c2ccccc2)N1c1cccc(Cl)c1Cl,.,-0.17
COc1ccc2cc(C(=O)Nc3ccc(OC)c(OC)c3)c(=Nc3ccc(C(=O)O)cc3)oc2c1,.,-3.4*
COC(=O)c1cc2oc(C)cc2n1Cc1nc(-c2ccc(C)cc2)oc1C,-1,0.49
SMILES,AID504770,Ba CapD inh
CC1c2cccc(O)c2CC2=C(O)C3(O)C(O)=C(C(N)=O)C(=O)C(N(C)C)C3C(O)C21 (configuration not stated),-4.1*,-4.1
CCOC(=O)/C(C#N)=C/Nc1cc(C)no1,-0.75,-4.2*
Cc1ccc(C(=O)CSC#N)o1,-3.1*,-0.72
CC1COc2c(N3CCN(C)CC3)c(F)cc3c(=O)c(C(=O)O)cn1c23 (configuration not stated),-5.2*,0.43
CCCc1cc(N)on1,-1.9,.
COc1cc(C(=O)Nc2c3c(nn2-c2ccc(Cl)cc2)CS(=O)(=O)C3)cc(OC)c1OC,.,-0.15
CNC1(C#N)CCC(C)CC1 (configuration not stated),-2.3*,.
COc1ccc(Cl)cc1CC(=O)O,1.5,.
O=C(ON1C(=O)CCC1=O)c1ccc(Br)o1,-0.95,-5.7*
CCN1C(=O)/C(=C\c2ccco2)C(C(=O)OC)=C1C,-0.2,-0.87
Cc1cc(COC(=O)NCCc2c[nH]c3ccc(O)cc23)ccc1[N+](=O)[O-],.,-0.84
CC(=O)N(C(C)=O)c1ncnc2sc3c(c12)CCCC3,1.9,-5.4*
N=C1S/C(=C/c2ccco2)C(=O)N1c1nccs1,0.05,-4.3*
CC1(C)CC(=O)C=C(Nc2ccc(F)cc2)C1,-1.1,7.5
O=C1Nc2ccc(Br)cc2C1=Nc1ccc(Cl)cc1,.,0.5
Cc1cc2c(cc1C)CSC1(CCCCC1C)SC2 (configuration not stated),.,-0.075
O=C(CSc1nc2sccc2c(=O)n1-c1ccccc1)N1CCCC1,-1,.
O=C(COC(=O)c1ccc(Cl)cc1NC(=O)c1ccc(Cl)cc1)c1ccccc1,0.65,0.12
N#Cc1cc2c(nc1SCC(=O)O)CCC2,-2.4*,6.3
CCCCN(CC)Cc1ccc(CNC(=O)Nc2ccccc2)o1,-1.2,-5.1*
Cc1cc(/C=C2\C(=O)NC(=O)N(c3ccc(Br)cc3)C2=O)c(C)n1-c1cc(C(=O)O)cc(C(=O)O)c1,.,-0.94
COCC(=O)Nc1ccc(-c2cn3cccnc3n2)cc1,-0.05,-0.005
CC1(C)N([O-])c2ccccc2[N+]1=O,-4*,-0.28
Cc1nc(N2CCOCC2)c2c(C)c(C(=O)Nc3ccc(Cl)cc3)sc2n1,.,0.33
CCN(CC)CC(=O)c1sc2ccc(Cl)cc2c1C,-0.75,-0.24
SMILES,AID504770,Ba CapD inh
Nc1cc(-c2ccccc2)nc2ccccc12,-0.35,21
CCOc1ccc(C(=O)N[C@H](C(=O)NC2CCCCC2)C(C)C)cc1,2,.
N#C/C(=C\C=C\c1ccco1)C(N)=S,1.2,-12*
O=C1CS/C(=N\c2nccs2)N1,-2.8*,-1.5
O=C(NCc1ccccc1)c1ccc2ncccc2c1,1.5,0.31
CCCCC1(C)OC(=O)C(=Cc2ccc(OCC)c(OC)c2)C(=O)O1 (configuration not stated),-0.1,0.49
COc1ccccc1/C=C1/C(=O)Nc2ccccc21,.,-2.2
CC(C)c1ccc(C#N)c(SCC(=O)Nc2cccc(C(=O)O)c2)n1,.,0.03
COc1cc(/C=C2\C(=O)NC(=S)N(c3ccc(Cl)cc3)C2=O)cc([N+](=O)[O-])c1O,.,-2.8
N#CSCC(=O)c1cccs1,-3.7*,-0.045
CCOc1nc(S(=O)(=O)c2ccc(C)cc2)c(Cl)s1,-1.1,-0.15
COC(F)(C(=O)NCCc1cccn1C)C(F)(F)F (configuration not stated),0,.
CC(C)Cn1cc(C(=O)NCc2cccnc2)c2c3ccccc3n(C)c2c1=O,0.6,47
O=C1CSC(=NC2CC2)N1Cc1cccs1,0,0.17
O=C(COC(=O)c1n[nH]c2ccccc12)Nc1ccccc1,0.05,2.9
CCOC(=O)/C(C#N)=C/Nc1ccn[nH]1,1.6,-1.9
CCN1CSC(=S)N(CC)C1,-2.5*,0.22
CN1C(=O)C(=Cc2ccc(-c3cccc(C(=O)O)c3)o2)C(=O)N(C)C1=S,-1.7,-0.73
O=c1cc(CSc2nnnn2-c2ccccc2)[nH]c2nc3ccccc3n12,-0.7,0.32
CC(=O)c1ccc(N2CCN(c3ncnc4c3cnn4-c3ccccc3)CC2)cc1,.,1.3
Cn1c(C(=O)N2CCCC(C(=O)NCCc3ccc(S(N)(=O)=O)cc3)C2)cc2sccc21 (configuration not stated),0.75,0.59
NC(N)=NS(=O)(=O)Cc1ccccc1,-0.85,-0.68
CCC(C)NC(=O)c1nn(-c2ccc(OC)cc2)c(=O)c2c1c1ccccc1n2C (configuration not stated),0.3,1.1
COc1ccc(NC(c2ccccn2)c2oc(CO)cc(=O)c2O)cc1 (configuration not stated),-1.4,-1.4
O=C(O)c1cc2c(cn1)[nH]c1ccccc12,-3.5*,67
SMILES,AID504770,Ba CapD inh
O=C1C=CC(=O)N1c1ccccc1,-7*,-0.57
O=S1(=O)CCN(Cc2cccs2)CC1,.,0.61
CCNc1ccc2oc3ccccc3c2c1,-1.3,82
COCCN1C(=O)c2ccccc2C1=O,1.6,-0.8
CCN1C(=O)C(C)S/C1=C(/C#N)C(=O)NCc1ccco1 (configuration not stated),1.6,.
O=C(O)c1cc2ccccc2[nH]1,0.45,.
